Inconclusive results are not listed. Where a call stands in place of a potency, no number is given. Activity calls are given as the source filed them. Calls come from the whole dose curve; as a rule, active = well fitted activation curve with a large enough effect; inconclusive = small, poorly fitted or top-dose-only effect, or effect the other way; inactive = no such curve, though single readings can be large or run the other way.

Experimental findings from PubChem BioAssay AID1541 (National Center for Advancing Translational Sciences (NCATS), 2009) are described below.

The target in the test is Pyruvate kinase PKLR (Homo sapiens) (UniProt P30613). The test can be described thus: Secondary assay for Activators of Human Liver Pyruvate Kinase. The note with it: purified hPK-L, LDH-coupled NADH fluorescence kinetic; series mostly up to 57.5 µM. From the text: Confirmatory assay NIH Chemical Genomics Center [NCGC] Matthew G. Vander Heiden, M.D., Ph.D. [Harvard Medical School, 77 Avenue Louis Pasteur, Boston, MA 02115] NCGC Assay Overview: Human pyruvate kinase liver (hPK-L)enzyme was supplied as a highly purified (>95% pure) preparation from Harvard Medical School and a secondary assay was used to evaluate compounds. This assay couples the formation of pyruvate from hPK-R using lactate dehydrogenase (LDH) and NADH. The depletion of NADH is followed in a fluorescent-based kinetic assay that follows the formation of pyruvate to lactate, as catalyzed LDH. Pyruvate kinase substrates, PEP and ADP, were present in the assay at 0.1 mM and 4 mM respectively. In this kinetic assay initial rates were determined by following the fluorescence of NADH depletion.
Pyruvate kinase PKLR (Homo sapiens), sequence (P30613 whole entry, looked up): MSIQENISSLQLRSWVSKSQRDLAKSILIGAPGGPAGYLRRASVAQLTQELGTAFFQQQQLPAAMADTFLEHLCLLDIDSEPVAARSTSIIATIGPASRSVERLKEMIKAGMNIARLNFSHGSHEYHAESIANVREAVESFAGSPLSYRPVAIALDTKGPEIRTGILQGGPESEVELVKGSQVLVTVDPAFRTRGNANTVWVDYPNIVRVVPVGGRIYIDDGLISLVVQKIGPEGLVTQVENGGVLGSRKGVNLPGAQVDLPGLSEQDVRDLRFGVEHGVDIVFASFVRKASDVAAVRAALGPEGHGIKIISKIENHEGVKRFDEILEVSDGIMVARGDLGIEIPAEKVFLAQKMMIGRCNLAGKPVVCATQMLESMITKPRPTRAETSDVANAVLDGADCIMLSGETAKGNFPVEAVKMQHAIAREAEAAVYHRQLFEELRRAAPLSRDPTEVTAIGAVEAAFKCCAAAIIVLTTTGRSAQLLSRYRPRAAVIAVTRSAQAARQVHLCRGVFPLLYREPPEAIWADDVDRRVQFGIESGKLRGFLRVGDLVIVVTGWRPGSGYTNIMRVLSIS
NCGC Assay Protocol Summary: Three uL of substrate mix (final concentration, 50 mM Tris-Cl pH 8.0, 200 mM KCl, 15 mM MgCl2, 0.1 mM PEP, 4.0 mM ADP, and 0.2 mM NADH) was dispensed into black-solid 1536 well plates. 23 nL of compounds were delivered by a pin tool and 1 uL of enzyme mix (final concentrations, 10 nM hPK-L and 1 uM of LDH) was added. Plates were immediately placed in ViewLux (Perkin Elmer) and NADH fluorescence was determined at 30 second exposure intervals for between 3 and 6 minutes. Data were normalized to the uninhibited and EC100 activation using known activators such as fructose-bis-phosphate.
In the case of `Cc1cc2c(s1)c1cnn(Cc3ccccc3F)c(=O)c1n2C`, the Potency is 3.52 µM (active). Then `COc1cccc(Cn2ncc3c4sc(B(O)O)cc4n(C)c3c2=O)c1`, with “inactive”.

As to `Cn1c2cc(B(O)O)sc2c2cnn(Cc3ccccc3F)c(=O)c21`, the Potency entry was “inactive”. To `O=S(=O)(c1ccc2c(c1)OCCCO2)N1CCN(S(=O)(=O)c2c(F)cccc2F)CC1` belongs “inactive”; to `O=S(=O)(NC1CCC(NS(=O)(=O)c2c(F)cccc2F)CC1)c1ccc2c(c1)OCCO2` (stereo not drawn), “inactive”; to `O=S(=O)(c1ccc2c(c1)OCCO2)N1CCN(S(=O)(=O)c2cccc[n+]2[O-])CC1`, “inactive”.

For the compound `Cc1cc2c(s1)c1cnn(Cc3c(F)cccc3Cl)c(=O)c1n2C`, the Potency result was “inactive”.

As to `Cn1c2cc(Br)sc2c2cnn(Cc3c(F)cccc3F)c(=O)c21`, the Potency entry was “inactive”.

For `Cc1cc2c(s1)c1cnn(Cc3ccc(F)cc3F)c(=O)c1n2C`, the Potency result is “inactive”. To `Cc1cc2c(s1)c1cnn(Cc3ccccc3)c(=O)c1n2C` belongs “inactive”.

Turning to `C[C@H]1CN(S(=O)(=O)c2ccc3c(c2)OCCO3)CCN1S(=O)(=O)c1c(F)cccc1F`, the Potency result is “inactive”. Then `Cn1c2cc(B(O)O)sc2c2cnn(Cc3c(F)cccc3Cl)c(=O)c21`, with “inactive”; and `Cn1c2ccsc2c2cnn(Cc3ccc(F)cc3)c(=O)c21`, with 17.8 µM (active).

As to `CC(=O)c1cc2c(s1)c1cnn(Cc3ccccc3F)c(=O)c1n2C`, the Potency was 0.794 µM (active). To `Cn1c2cc(Br)sc2c2cnn(Cc3c(F)cccc3Cl)c(=O)c21` belongs 7.94 µM (active); to `O=C(c1c(F)cccc1F)N1CCN(S(=O)(=O)c2ccc3c(c2)OCCO3)CC1`, “inactive”.

Regarding `O=S(=O)(c1c(F)cccc1F)C1CCN(S(=O)(=O)c2ccc3c(c2)OCCO3)CC1`, the Potency entry was “inactive”. Then `Cc1cc2c(s1)c1c(C)nn(Cc3ccccc3F)c(=O)c1n2C`, with “inactive”; and `Cc1cc2c(s1)c1cnn(Cc3cccc(Cl)c3)c(=O)c1n2C`, with “inactive”. `O=S(=O)(NC1CCN(S(=O)(=O)c2c(F)cccc2F)C1)c1ccc2c(c1)OCCO2` (stereo not drawn): the Potency result was “inactive”.

For `Cc1nc2ccc(S(=O)(=O)N3CCN(S(=O)(=O)c4c(F)cccc4F)CC3)cc2s1`, the Potency result is “inactive”.

As for `O=S(=O)(NCC1CN(S(=O)(=O)c2ccc3c(c2)OCCO3)C1)c1c(F)cccc1F`, the Potency result is “inactive”. To `COc1ccc(S(=O)(=O)N2CCN(S(=O)(=O)c3ccc4c(c3)OCCO4)CC2)cc1` belongs “inactive”; to `Cn1c2cc(CO)sc2c2cnn(Cc3ccccc3F)c(=O)c21`, 2.24 µM (active); to `Cn1ccc2cc(S(=O)(=O)N3CCN(S(=O)(=O)c4c(F)cccc4F)CC3)ccc21`, “inactive”. In the case of `O=S(=O)(c1ccc2ccccc2c1)N1CCN(S(=O)(=O)c2c(F)cccc2F)CC1`, the Potency entry is “inactive”. Then `COc1ccc(Cn2ncc3c4sc(C)cc4n(C)c3c2=O)cc1F`, with “inactive”; and `O=C1CN(S(=O)(=O)c2ccc3c(c2)OCCO3)CCN1S(=O)(=O)c1c(F)cccc1F`, with “inactive”. Then `Cn1c2cc(Br)sc2c2cnn(Cc3ccc(F)cc3F)c(=O)c21`, with 2.51 µM (active). On to `O=S(=O)(c1ccc2c(c1)OCCO2)N1CCN(S(=O)(=O)c2ccccn2)CC1`, for which the Potency result is “inactive”. To `COc1cc2c(s1)c1cnn(Cc3ccccc3F)c(=O)c1n2C` belongs 2.51 µM (active); to `COc1cccc(Cn2ncc3c4sc(Br)cc4n(C)c3c2=O)c1`, “inactive”; to `O=S(=O)(NCCCCNS(=O)(=O)c1c(F)cccc1F)c1ccc2c(c1)OCCO2`, “inactive”.
